# Reference: PubChem BioAssay (NCATS)
# Records with an inconclusive call do not appear. Unmarked numbers belong to inactive results. Activity calls are given as the source filed them. Calls follow the shape of the dose curve; as a rule, active = well fitted cell-killing curve with a large enough effect; inconclusive = small, poorly fitted or top-dose-only effect, or effect the other way; inactive = flat fitted curve, though single readings scatter. Non-standard residues stand in square brackets, D forms with d. Residues, ends and D or L forms follow the SMILES beside them. *: point of attachment. Sta = CC(C)C[C@H](N)[C@@H](O)CC(=O)O; Isovaleryl = CC(C)CC(=O)*
# Tested on: HeLa
# Experiment: Primary qHTS to identify gynecologic anti-cancer compounds using libraries of approved drugs and bioactive compounds (AID 1345084); also: nearly all actives have a fitted effect of over 55% in size
# Conditions: Gynecologic cancer cell panel viability, ATPlite luminescence, 48 h; series mostly up to 57.5 µM; activity change, negative = cytotoxicity: at the top concentration
# Procedure, shortened: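 In this quantitative HTS, cell killing is estimated from loss of ATP-dependent luciferase light. Cells see five compound concentrations over a 48 h exposure.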
# % is scaled to controls: 0 for no effect and ±100 for the full control effect.
Structure (SMILES),"activity change, negative = cytotoxicity",Potency
O=C(NCC1CCCCN1)c1cc(OCC(F)(F)F)ccc1OCC(F)(F)F (configuration not stated),-20.6%,–
O=C(OC1C[C@H]2CC[C@@H](C1)[N+]21CCCC1)C(O)(c1ccccc1)c1ccccc1 (some centres not stated),-13.3%,–
CCC(C)(Oc1ccc(C2(c3ccc(OC(C)(CC)C(=O)O)cc3)CCCCC2)cc1)C(=O)O (configuration not stated),–,inactive
Oc1ccc(OCc2ccccc2)cc1,18.2%,–
CCOC(=O)c1c(C)n(C)c2ccc(O)cc12,-4.32%,–
CC(C)c1nc(CN(C)C(=O)N[C@H](C(=O)N[C@@H](Cc2ccccc2)C[C@H](O)[C@H](Cc2ccccc2)NC(=O)OCc2cncs2)C(C)C)cs1,–,inactive
N=C(N)c1ccc2cc(OC(=O)c3ccc(N=C(N)N)cc3)ccc2c1,-8.76%,–
Cc1cc(=O)oc2cc(O)ccc12,-16.2%,–
c1cnc2cc3c(cc2n1)C1CNCC3C1,–,inactive
Clc1ccc(C(Cn2ccnc2)OCc2ccsc2Cl)c(Cl)c1 (configuration not stated),0.583%,–
CN(C)C(=O)COC(=O)Cc1ccc(OC(=O)c2ccc(N=C(N)N)cc2)cc1,3.68%,–
CC1=C(C)C(=O)C(C(CCCCCC(=O)O)c2ccccc2)=C(C)C1=O (configuration not stated),3.45%,–
Cn1c(NCCN(CCO)CCCc2ccc([N+](=O)[O-])cc2)cc(=O)n(C)c1=O,6.22%,–
O=C(O)c1cn(-c2ccc(F)cc2)c2cc(N3CCNCC3)c(F)cc2c1=O,18.2% [at 25.3 µM],–
CC(C)[C@H](N)C(=O)OCCOCn1cnc2c(=O)[nH]c(N)nc21,15.8%,–
Nc1ccc(S(N)(=O)=O)cc1,5.55%,–
COc1cc(OC)c(C(=O)CCCN2CCCC2)c(OC)c1,2.99%,–
O=C(NOCC1CC1)c1ccc(F)c(F)c1Nc1ccc(I)cc1Cl,-12.6%,–
CC1(C)CCC(C)(C)c2cc(NC(=O)c3ccc(C(=O)O)cc3)ccc21,-5.36%,–

Structure (SMILES),"activity change, negative = cytotoxicity",Potency
O=C(c1ccccc1)c1ccc2n1CCC2C(=O)O (configuration not stated),-2.54%,–
O=C(O)CCNC(=O)c1ccc(N=Nc2ccc(O)c(C(=O)O)c2)cc1,2.84%,–
CN(C)c1ccc(O)c2c1C[C@H]1C[C@H]3[C@H](N(C)C)C(=O)C(C(N)=O)=C(O)[C@@]3(O)C(=O)C1=C2O,-18.3%,–
CNC[C@H](O)c1ccc(O)c(O)c1,8.97% [at 25.3 µM],–
COc1cc2nc(N3CCN(C(=O)C4CCCO4)CC3)nc(N)c2cc1OC (configuration not stated),-15.6%,–
CCC[C@@H]1C[C@@H](C(=O)N[C@@H]([C@H]2O[C@H](SC)[C@H](O)[C@@H](O)[C@H]2O)[C@@H](C)O)N(C)C1,18.6%,–
CCC1=C(C)CN(C(=O)NCCc2ccc(S(=O)(=O)NC(=O)NC3CCC(C)CC3)cc2)C1=O (configuration not stated),–,inactive
Nc1ncn([C@H]2C[C@H](O)[C@@H](CO)O2)c(=O)n1,8%,–
CCCc1cc(=O)[nH]c(=S)[nH]1,1.8%,–
CC(C)CC(=O)N[C@H](C(=O)N[C@H](C(=O)N[C@@H](CC(C)C)[C@@H](O)CC(=O)N[C@@H](C)C(=O)N[C@@H](CC(C)C)[C@@H](O)CC(=O)O)C(C)C)C(C)C (Isovaleryl-VV[Sta]A[Sta]-OH),-9.08%,–
COCCCN1CCC(NC(=O)c2cc(Cl)c(N)c3c2OCC3)CC1,-0.864%,–
CC1=C(C(=O)O)N2C(=O)[C@@H](NC(=O)[C@H](N)C3=CCC=CC3)[C@H]2SC1,-10.2%,–
CC(=O)NC[C@H]1CN(c2ccc(N3CCOCC3)c(F)c2)C(=O)O1,16%,–
CC(=O)Nc1ccc(O)cc1,14.2%,–
CCN(CC)C(=S)SSC(=S)N(CC)CC,-1.09%,–
COc1cc2c(N3CCN(C(=O)Nc4ccc(OC(C)C)cc4)CC3)ncnc2cc1OCCCN1CCCCC1,–,inactive
CS(=O)(=O)OCCCCOS(C)(=O)=O,1.04%,–
Nc1cc(C(Cl)=C(Cl)Cl)c(S(N)(=O)=O)cc1S(N)(=O)=O,9.68%,–
